# Bioassay records (PubChem BioAssay)
# Hits are enriched below; roughly 1.6% of the tested compounds scored in any of these assays.
# KCNQ2 inh: KCNQ2 (rat) channel inhibition | O88943 | B-score at 10 µM | 1.1% of 310,000 active | CHO-K1 KCNQ2, FluxOR thallium flux, 20 min; active compounds read low;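 active means fluorescence ratio B-score at most minus 3 library SDs, with starting brightness B-score within 2 library SDs, cut at about -5.5 in these data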
# KCNQ2 pot: enhances the rat KCNQ2 potassium channel; O88943; CHO-K1 KCNQ2, FluxOR thallium flux fluorescence; active compounds read high; B-score at 10 µM; 0.54% of 310,000 active;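 active means fluorescence ratio B-score at least 3 SD of library B-scores, with initial fluorescence B-score within 3 of them, cut at about 5.3 in these data; same plate scores as AID 2156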;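 further: B-score of peak minus minimum over baseline fluorescence ratio after K+ and Tl+ stimulus; positive B-score means potentiation of KCNQ2 with more thallium influx and brighter signal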
# KCNQ2 block conf: confirmation of rat KCNQ2 potassium channel inhibitors; shares compounds with KCNQ2 inh; KCNQ2-expressing cells, thallium flux, inhibition; active compounds read low; activity change, negative = inhibition, % at 10 µM; 57% of 1,000 active; AID 493025;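 further: 0% = vehicle wells and values are ratio percent relative to vehicle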
# KCNQ1 spec: KCNQ2 inhibitor that also affects human KCNQ1 channel; shares compounds with KCNQ2 inh; 15% of 1,000 active; activity change, negative = inhibition, % at 10 µM; KCNQ1-expressing cells, FluxOR thallium flux fluorescence; active compounds read low;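 active means activity change at least 3 SD of negative controls below their mean in both duplicate wells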;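 further: CHO cells stably transfected with KCNQ1 and depolarized by potassium stimulus; peak minus minimum fluorescence over baseline after thallium addition; 0% = vehicle negative control and -100% = blank without thallium stimulus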
# Target sequence (P51787 whole entry, looked up): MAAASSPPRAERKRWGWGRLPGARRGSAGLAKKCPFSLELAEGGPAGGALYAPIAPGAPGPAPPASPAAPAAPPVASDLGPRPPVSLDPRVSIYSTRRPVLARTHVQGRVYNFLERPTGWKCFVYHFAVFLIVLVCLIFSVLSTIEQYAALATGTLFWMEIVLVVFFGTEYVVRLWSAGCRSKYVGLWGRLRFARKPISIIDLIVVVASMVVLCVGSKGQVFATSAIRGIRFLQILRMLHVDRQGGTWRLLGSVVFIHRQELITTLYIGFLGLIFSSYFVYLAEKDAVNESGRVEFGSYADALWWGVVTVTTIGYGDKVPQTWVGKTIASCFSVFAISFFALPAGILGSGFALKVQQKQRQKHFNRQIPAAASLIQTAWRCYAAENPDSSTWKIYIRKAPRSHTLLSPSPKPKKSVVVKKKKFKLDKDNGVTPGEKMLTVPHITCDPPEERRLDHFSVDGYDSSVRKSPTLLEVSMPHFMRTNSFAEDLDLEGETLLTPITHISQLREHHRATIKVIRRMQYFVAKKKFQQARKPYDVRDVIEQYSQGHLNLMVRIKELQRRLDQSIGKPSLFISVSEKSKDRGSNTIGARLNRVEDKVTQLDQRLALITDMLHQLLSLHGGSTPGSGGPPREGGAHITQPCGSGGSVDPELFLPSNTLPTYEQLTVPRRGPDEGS
# CHO parental ctr: counter-screen for KCNQ2 inhibitors: effect in parental CHO cells | thallium flux counter-screen; active compounds read low | shares compounds with KCNQ2 inh | activity change, % at 10 µM | 14% of 1,000 active;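 further: 0% = vehicle negative controls with stimulus buffer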
# KCNQ2 patch conf: blocks rat KCNQ2 current in automated patch clamp | AID 588531 | shares compounds with KCNQ2 inh | calls only at 10 µM | 49% of 550 active | KCNQ2-expressing cells
# Starred values were filed as active, the others as inactive; i = inactive; . = no result shown; + = active, no number. Unless noted, how the calls were made is not given here.
SMILES,KCNQ2 inh,KCNQ2 pot,KCNQ2 block conf,KCNQ1 spec,CHO parental ctr,others
CC1=C(C(=O)Nc2ccccc2C(=O)N2CCC(C)CC2)SCCO1,i,1.31,.,.,.,
COc1ccccc1NC(=O)N(Cc1ccco1)Cc1cc2ccc(C)c(C)c2[nH]c1=O,i,.,.,.,.,
CCn1nc(C)cc1C(=O)Sc1cccc(Cl)c1,i,.,.,.,.,
COc1ccc(OC)c(C(=O)CSc2nnc(-c3cccs3)n2C)c1,i,0.04,.,.,.,
COc1ccccc1NC(=O)c1csc2c1CCCC2,i,.,.,.,.,
COc1ccc(/C(N)=N/OC(=O)C2CCC(=O)N2S(=O)(=O)c2ccc(C)cc2)cc1OC (centres undefined),i,0.15,.,.,.,
OCCC1CN(C/C=C/c2ccco2)CCN1Cc1ccccc1 (centres undefined),i,0.26,.,.,.,
CCOC(=O)N1CCC(N(CCOC)C(=O)Nc2ccc(Cl)c(Cl)c2)CC1,-9.41*,-9.41,-25.0%*,i,i,
Cc1cccc(NC(=O)c2ccccc2OCC(=O)c2ccccc2)c1,-8.23*,-8.23,i,i,i,
CC1=C(C(=O)Nc2ccccc2C(F)(F)F)C(c2sccc2C)NC(=S)N1 (centres undefined),i,.,.,.,.,
CCc1ccc(-c2nc(CS(=O)CC(=O)NC3CCCCCC3)c(C)o2)cc1 (centres undefined),i,4.03,.,.,.,
N=c1c2cn[nH]c2nc(SCC(=O)c2ccc(Br)cc2)n1-c1ccc(Br)cc1,i,.,.,.,.,
O=C(CN1C(=O)c2ccccc2C1=O)N1CCN=C1c1ccccc1,i,.,.,.,.,
COc1ccc(N(C(C)=O)c2nc3ccccc3[nH]2)cc1,i,0.96,.,.,.,
Oc1ccccc1N=Nc1nc(-c2ccccc2)c(-c2ccccc2)[nH]1,-6.6*,-6.6,i,i,i,
Cc1ccc(S(=O)(=O)N(CC(=O)NCC2CCCO2)C2CCCCC2)cc1 (centres undefined),i,0.18,.,.,.,
COc1ccc(C(=O)O)cc1NC(=S)NC(=O)/C=C/c1ccc(C(C)C)cc1,i,1.99,.,.,.,
Cc1nnc(C)n1/N=C/c1cc(Br)ccc1O,i,.,.,.,.,
O=C(CN1CCN(c2ccccc2O)CC1)Nc1cccnc1Cl,i,0.65,.,.,.,
CC(=O)Nc1ccc2nc(CN3CCC(CO)(CCc4ccccc4)CC3)ccc2c1,i,.,.,.,.,
COc1ccc(/C(N)=N/OC(=O)CSc2ccc(C)cc2)cc1OC,-9.2*,-9.2,i,i,i,
COc1ccc(-c2nc3ccccn3c2NCc2ccc3c(c2)OCO3)cc1,-8.4*,-8.4,i,i,i,
C=CCC1(CC=C)CCCN1C(=O)c1cc(COc2cccc(C(F)(F)F)c2)on1,-9.47*,-9.47,-34.0%*,-30.5%*,-28.5%*,KCNQ2 patch conf=+
COC(=O)C(Cc1ccccc1)NC(=O)CCNC(=O)c1ccco1 (centres undefined),i,0.2,.,.,.,
COc1cccc(NC(=O)CN(C)C(=O)c2cc(-c3ccco3)nc3ccccc23)c1,i,.,.,.,.,
SMILES,KCNQ2 inh,KCNQ2 pot,KCNQ2 block conf,KCNQ1 spec,CHO parental ctr,others
COc1ccc(-n2c(=O)c3c4c(sc3n(CC(=O)Nc3cc(C)[nH]n3)c2=O)CCCC4)c(OC)c1,-6.66*,-6.66,i,i,i,
CC(C)(C)c1ccc(CN(Cc2ccco2)Cc2nnnn2C2CCCC2)cc1,-12.4*,-12.4,-24.0%*,i,i,KCNQ2 patch conf=i
CC1CCCC(NC(=O)COC(=O)Cc2ccc(Br)cc2)C1C (centres undefined),i,0.24,.,.,.,
CCOC(=O)c1cnc(-n2nc(C)cc2C)nc1NC1CCCCC1,-8.9*,-8.9,-33.0%*,i,i,KCNQ2 patch conf=+
CCOc1ccc(OCCC(=O)N(CC)CC(=O)Nc2ccccc2C(F)(F)F)cc1,i,.,.,.,.,
O=C(Nc1ccc(Br)c(C(F)(F)F)c1)c1ccccc1,-7.71*,-7.71,i,i,i,
COc1ccc(/C=C2/NC(=O)CNC2=O)cc1,i,.,.,.,.,
O=C(OCC(=O)N(CCc1ccccc1)Cc1ccccc1)c1cccc(O)c1,i,.,.,.,.,
CCN(CC)S(=O)(=O)c1ccc(C)c(NC(=O)COc2ccc(Cl)cc2Br)c1,i,0.05,.,.,.,
Cc1cccc(C)c1OCC(O)CN(Cc1ccccc1O)C1CCCCC1 (centres undefined),-8.39*,-8.39,-41.0%*,-43.0%*,-35.5%*,KCNQ2 patch conf=+
O=C(N/N=C/c1ccccc1[N+](=O)[O-])c1cnccn1,i,.,.,.,.,
Cc1ccn2c(/C=N/OCc3ccc(F)cc3)c(-c3ccc(Cl)cc3)nc2c1,-8.97*,-8.97,-26.5%*,i,i,KCNQ2 patch conf=+
Cc1nc2ccccc2c(=O)n1/N=C/c1cn(-c2ccccc2)nc1-c1cccs1,-9.06*,-9.06,-36.0%*,i,i,KCNQ2 patch conf=i
N#C/C(=C\c1cccnc1)C(=O)Nc1cccc2ccccc12,-6.69*,-6.69,i,i,i,
CC(C)Cc1nnc(NC(=O)CCC(=O)NC2CC2)s1,i,0.58,.,.,.,
